We go through 72 compounds from the antibiotic and cytotoxicity screens of Wong et al. (2023).

Structures are written as SMILES. About 500 (1.3%) of roughly 39,000 compounds were called active. The sample holds actives, similar compounds and a random draw of the others, so the mix is not that of the screen.

The subject of the test is S. aureus RN4220. Nature of the test: growth inhibition call (relative growth <= 0.2). The following applies: 50 µM.
As for `COc1ccc(S(=O)(=O)Nc2ccc3c(c2)CC(=O)N([C@H](C)CO)C[C@H](C)[C@H](CN(C)Cc2ccc(Cl)c(Cl)c2)O3)cc1`, the growth inhibition call is “inactive”.

For `C[C@@H]1CN([C@@H](C)CO)C(=O)c2cccc(NC(=O)C3CC3)c2O[C@@H]1CN(C)C(=O)NC1CCCCC1`, the growth inhibition call is “inactive”.

For `CN(C)[C@@H]1C(=O)C(C(=O)NCN2CCCC2)=C(O)[C@@]2(O)C(O)=C3C(=O)c4c(O)cccc4[C@@](C)(O)[C@H]3C[C@@H]12`, the growth inhibition call is “active”.

`CCCNC(=O)N1C[C@H](O)COC[C@H]2O[C@@H](CC(=O)N3CCOCC3)CC[C@@H]21`: the growth inhibition call is “inactive”.

Turning to `O=C(NC1CCCCCCC1)c1ccccc1-c1ccccc1`, the growth inhibition call is “inactive”.

Take `C[C@@H]1CN([C@H](C)CO)C(=O)c2cc(NC(=O)Nc3ccc4c(c3)OCO4)ccc2O[C@@H]1CN(C)Cc1ccc(C(F)(F)F)cc1`: the growth inhibition call is “inactive”.

For `O=C1O[C@@H](c2ccccc2)[C@@H](c2ccccc2)N2[C@@H](c3ccccc3OCCO)[C@]3(C(=O)Nc4ccc(C#CC5=CCCCC5)cc43)[C@@H](C(=O)O)[C@H]12`, the growth inhibition call was “inactive”.

With `OCc1ncc[nH]1`, the growth inhibition call was “inactive”.

In the case of `CCc1ccc(OC[C@@H](O)CN)cc1`, the growth inhibition call is “inactive”.

For the compound `O=C(C[C@@H]1CC[C@H]2[C@@H](COC[C@@H](O)CN2S(=O)(=O)c2ccc(Cl)cc2)O1)NCC1CCCCC1`, the growth inhibition call was “active”.

For `CCN(CC)C(C)CN1c2ccccc2Sc2ccccc21.Cl` (configuration not stated), the growth inhibition call was “inactive”.

In the case of `C[C@@H]1CN([C@@H](C)CO)C(=O)c2cc(NS(=O)(=O)c3ccc(Cl)cc3)ccc2O[C@@H](C)CCCCO[C@@H]1CN(C)Cc1ccccc1`, the growth inhibition call was “inactive”.

On to `COc1ccc2c3c([nH]c2c1)[C@H](CO)N(C[C@]13CCN(CC1)CC1CCCCC1)C(=O)Nc1cccc(c1)F`, for which the growth inhibition call was “inactive”.

As to `COc1ccc(S(=O)(=O)Nc2cccc3c2O[C@@H](CN(C)C(=O)NC(C)C)[C@@H](C)CN([C@@H](C)CO)C3=O)cc1`, the growth inhibition call was “inactive”.

Turning to `COCC(=O)Nc1ccc2c(c1)C(=O)N(C)C[C@@H](OC)[C@H](C)CN(Cc1cccc(F)c1)[C@H](C)CO2`, the growth inhibition call was “inactive”.

Turning to `CC(=O)OCC1=C(C(=O)O)N2C(=O)[C@@H](NC(=O)CSc3ccncc3)[C@H]2SC1`, the growth inhibition call is “active”.

Turning to `CC(C)c1ccc(N2C=Nc3ccc(C(C)C)cc3C2)cc1`, the growth inhibition call was “active”.

As for `O=C(O)C1C(=CCO)OC2CC(=O)N21.[LiH]` (configuration not stated), the growth inhibition call is “active”.

For the compound `C[C@H](CO)N1C[C@H](C)[C@H](CN(C)C(=O)Cc2cccnc2)Oc2cc(-c3cncnc3)ccc2S1(=O)=O`, the growth inhibition call is “inactive”.

Turning to `O=C(C[C@H]1CC[C@@H]2[C@H](COC[C@@H](O)CN2C(=O)Nc2ccc(Cl)c(Cl)c2)O1)NCc1ccc(Cl)c(Cl)c1`, the growth inhibition call is “inactive”.

As for `CN(C)CC(=O)N[C@H]1C=C[C@H](CC(=O)O)O[C@H]1CO`, the growth inhibition call is “inactive”.

For `C[C@H](CO)N1C[C@H](C)[C@@H](CN(C)Cc2ccccc2)Oc2ccc(NC(=O)Cn3cnnn3)cc2CC1=O`, the growth inhibition call was “inactive”.

Regarding `Cn1c(=O)c2c(ncn2CC(=O)N2CCN(c3ccccc3F)CC2)n(C)c1=O`, the growth inhibition call was “inactive”.

As to `C[C@H]1CNC(=O)O1`, the growth inhibition call was “inactive”.

With `C[C@H]1CN([C@@H](C)CO)S(=O)(=O)c2ccc(C#Cc3cccnc3)cc2O[C@H]1CN(C)C(=O)CN(C)C`, the growth inhibition call is “inactive”.

As to `CC(C)NC(=O)[C@@H](C)n1ncn2cccc2c1=O`, the growth inhibition call was “inactive”.

Take `O=C(C[C@@H]1CC[C@@H]2[C@H](COC[C@@H](O)CN2C(=O)c2ccccc2F)O1)N1CCN(c2ccccc2)CC1`: the growth inhibition call was “inactive”.

Regarding `C[C@H]1CN([C@@H](C)CO)C(=O)Cc2cc(NS(=O)(=O)c3ccc(F)cc3)ccc2O[C@@H]1CN(C)C(=O)Nc1cccc2ccccc12`, the growth inhibition call was “inactive”.

As for `C[C@@H]1CCCCO[C@@H](CN(C)Cc2ccccc2)[C@@H](C)CN([C@@H](C)CO)C(=O)c2cc(NS(=O)(=O)c3ccc(F)cc3)ccc2O1`, the growth inhibition call was “inactive”.

Regarding `C[C@@H]1CN([C@@H](C)CO)C(=O)c2cc(NC(=O)Nc3ccc(F)cc3)ccc2O[C@@H](C)CCCCO[C@@H]1CN(C)C(=O)NC1CCCCC1`, the growth inhibition call is “inactive”.

Consider `Cc1ccccc1[C@@H](c1ncccc1C)N(C)C(=O)C1CCN(CCOc2ccc3ccccc3c2)CC1`, for which the growth inhibition call is “inactive”.

Consider `C[C@H]1CCCCO[C@@H](CN(C)C(=O)Nc2ccc3c(c2)OCO3)[C@@H](C)CN([C@@H](C)CO)C(=O)c2cc(NC(=O)CCC(F)(F)F)ccc2O1`, for which the growth inhibition call is “inactive”.

Turning to `CN[C@H](CC(C)C)C(=O)N[C@H]1C(=O)N[C@@H](CC(N)=O)C(=O)N[C@H]2C(=O)N[C@H]3C(=O)N[C@H](C(=O)N[C@H](C(=O)O)c4cc(O)cc(O)c4-c4cc3ccc4O)[C@H](O)c3ccc(c(Cl)c3)Oc3cc2cc(c3O[C@@H]2O[C@H](CO)[C@@H](O)[C@H](O)[C@H]2O[C@H]2C[C@](C)(N)[C@H](O)[C@H](C)O2)Oc2ccc(cc2Cl)[C@H]1O`, the growth inhibition call was “active”.

Turning to `C[C@@H]1CCCCO[C@@H](CN(C)C(=O)Nc2cccc3ccccc23)[C@H](C)CN([C@H](C)CO)C(=O)c2cc(NS(=O)(=O)c3ccccc3)ccc2O1`, the growth inhibition call is “inactive”.

In the case of `C[C@@H]1CN([C@@H](C)CO)S(=O)(=O)c2ccc(C#Cc3ccc(F)cc3)cc2O[C@H]1CN(C)C(=O)CN(C)C`, the growth inhibition call was “inactive”.

Consider `C[C@@H]1CN([C@H](C)CO)C(=O)c2cc(NS(=O)(=O)c3cn(C)cn3)ccc2O[C@H]1CN(C)Cc1ccc(C(=O)Nc2ccccc2N)cc1`, for which the growth inhibition call was “inactive”.

Consider `C[C@@H]1CCCCO[C@@H](CN(C)C(=O)Nc2ccc3c(c2)OCO3)[C@@H](C)CN([C@@H](C)CO)C(=O)c2cc(NC(=O)Cc3ccccc3)ccc2O1`, for which the growth inhibition call is “inactive”.

Regarding `C[C@@H]1CCCCO[C@@H](CN(C)C(=O)c2ccccc2)[C@@H](C)CN([C@H](C)CO)C(=O)c2cc(NC(=O)CCCCCC(=O)Nc3ccccc3N)ccc2O1`, the growth inhibition call was “inactive”.

For `C[C@@H]1CN([C@@H](C)CO)C(=O)c2cccc(NC(=O)c3cnccn3)c2O[C@H]1CN(C)S(C)(=O)=O`, the growth inhibition call was “inactive”.

With `C[C@H](CO)N1C[C@H](C)[C@H](CN(C)C(=O)Cc2ccccc2)OCCCC[C@H](C)Oc2ccc(NS(=O)(=O)c3ccc(F)cc3)cc2C1=O`, the growth inhibition call is “inactive”.

As for `COc1ccc(NC(=O)N(C)C[C@H]2Oc3c(NC(=O)c4ccc(-c5nccs5)cc4)cccc3C(=O)N([C@@H](C)CO)C[C@H]2C)cc1`, the growth inhibition call is “inactive”.

For `N[C@@H]1CN(c2c(F)cc3c(=O)c(C(=O)O)cn([C@@H]4C[C@@H]4F)c3c2Cl)CC12CC2`, the growth inhibition call is “inactive”.

For `Cc1noc(C)c1NC(=O)Nc1ccc2c(c1)CC(=O)N([C@@H](C)CO)C[C@@H](C)[C@@H](CN(C)S(C)(=O)=O)O2`, the growth inhibition call was “inactive”.

`COC(=O)c1nc[nH]c1C(=O)OC`: the growth inhibition call was “inactive”.

With `NCCNc1cccc2ccccc12`, the growth inhibition call is “inactive”.

Take `CCCCCCCCCC(=O)N[C@H]1[C@H](Oc2c3cc4cc2Oc2ccc(cc2Cl)[C@@H](O[C@@H]2O[C@H](CO)[C@@H](O)[C@H](O)[C@H]2NC(C)=O)[C@@H]2NC(=O)[C@H](NC(=O)[C@@H]4NC(=O)[C@H]4NC(=O)[C@@H](Cc5ccc(c(Cl)c5)O3)NC(=O)[C@@H](N)c3ccc(O)c(c3)Oc3cc(O)cc4c3)c3ccc(O)c(c3)-c3c(O[C@H]4O[C@H](CO)[C@@H](O)[C@H](O)[C@@H]4O)cc(O)cc3[C@H](C(=O)O)NC2=O)O[C@H](CO)[C@@H](O)[C@@H]1O`: the growth inhibition call was “active”.

As for `COc1ccc(S(=O)(=O)N(C)C[C@@H]2Oc3ccc(NC(=O)C4CC4)cc3CC(=O)N([C@@H](C)CO)C[C@H]2C)cc1`, the growth inhibition call was “inactive”.

For `CC1(C)SC2C(NC(=O)C(N)c3ccc(O)cc3)C(=O)N2C1C(=O)O` (configuration not stated), the growth inhibition call is “active”.

Take `N=C(N)c1ccc(OCCCCCOc2ccc(C(=N)N)cc2)cc1.O=S(=O)(O)CCO.O=S(=O)(O)CCO`: the growth inhibition call was “active”.

`CC(C)NC(=O)N(C)C[C@@H]1Oc2ccc(NC(=O)CCN3CCOCC3)cc2C(=O)N([C@H](C)CO)C[C@@H]1C`: the growth inhibition call is “inactive”.

In the case of `C[C@H](CO)N1C[C@H](C)[C@H](CN(C)C(=O)Nc2ccc(F)cc2)Oc2c(NC(=O)Nc3ccc(C(F)(F)F)cc3)cccc2C1=O`, the growth inhibition call is “active”.

In the case of `C[C@H](CO)N1C[C@H](C)[C@H](CN(C)Cc2ccc(C(=O)Nc3ccccc3N)cc2)Oc2c(NC(=O)Nc3cccc4ccccc34)cccc2C1=O`, the growth inhibition call was “inactive”.

On to `CO[C@H]1/C=C\O[C@@]2(C)Oc3c(C)c(O)c4c(O)c(c(/C=N/N=C/N5CCCCC5)c(O)c4c3C2=O)NC(=O)/C(C)=C\C=C/[C@H](C)[C@H](O)[C@@H](C)[C@@H](O)[C@@H](C)[C@H](OC(C)=O)[C@@H]1C`, for which the growth inhibition call was “active”.

Take `C[C@@H]1CCCCO[C@@H](CN(C)S(=O)(=O)c2cn(C)cn2)[C@@H](C)CN([C@@H](C)CO)C(=O)c2cc(NC(=O)CCCN(C)C)ccc2O1`: the growth inhibition call was “inactive”.

In the case of `C[C@H]1CN([C@@H](C)CO)C(=O)Cc2cc(NS(C)(=O)=O)ccc2O[C@@H]1CN(C)C(=O)Nc1ccc(C(F)(F)F)cc1`, the growth inhibition call is “inactive”.

As to `Cc1cc(O[C@@H](CCC(F)(F)F)c2ccc(C(=O)NCCC(=O)O)cc2)cc(C)c1-c1ccc(C(C)(C)C)cc1`, the growth inhibition call was “active”.

Regarding `CC(=O)Oc1ccccc1C(=O)Nc1ccccc1`, the growth inhibition call is “inactive”.

Regarding `Cc1cc(C(=O)Nc2cccc3c2O[C@H](CN(C)Cc2ccc4c(c2)OCO4)[C@H](C)CN([C@@H](C)CO)C3=O)n(C)n1`, the growth inhibition call was “inactive”.

Regarding `C[C@@H]1CN([C@@H](C)CO)C(=O)c2c(c3ccccc3n2C)-c2ccccc2CO[C@H]1CN(C)Cc1ccc(C(=O)O)cc1`, the growth inhibition call was “inactive”.

`O=C([C@H]1CCCO1)N1CCNCC1`: the growth inhibition call is “inactive”.

Regarding `CC[C@@H](C)NCCCCOc1ccc(Cl)cc1C(C)(C)C`, the growth inhibition call is “active”.

Take `Cc1cn([C@H]2C[C@H](O)[C@@H](CO)O2)c(=O)[nH]c1=O`: the growth inhibition call was “inactive”.

On to `C[C@@H]1O[C@@H](O[C@H]2[C@H](Oc3cc(O)c4c(c3)O[C@H](c3ccc(O)cc3)CC4=O)O[C@H](CO)[C@@H](O)[C@@H]2O)[C@H](O)[C@H](O)[C@H]1O`, for which the growth inhibition call is “inactive”.

Turning to `CCCCc1ccc(CC(=O)O)cc1`, the growth inhibition call is “inactive”.

On to `C[C@@H]1CN([C@H](C)CO)C(=O)c2cccc(NC(=O)Nc3ccc(C(F)(F)F)cc3)c2O[C@@H]1CN(C)C(=O)Nc1cccc2ccccc12`, for which the growth inhibition call was “inactive”.

In the case of `Cc1noc(C)c1NC(=O)Nc1ccc2c(c1)C(=O)N([C@@H](C)CO)C[C@H](C)[C@H](CN(C)C(=O)NC1CCCCC1)OCCCC[C@H](C)O2`, the growth inhibition call was “inactive”.

Turning to `CCCN(C)C[C@@H]1OCCCC[C@@H](C)Oc2ccc(NC(=O)c3ccccc3)cc2C(=O)N([C@H](C)CO)C[C@@H]1C`, the growth inhibition call was “inactive”.

Consider `COc1ccc(NC(=O)N(C)C[C@@H]2OCCCC[C@H](C)Oc3ccc(NC(=O)C4CCCCC4)cc3C(=O)N([C@H](C)CO)C[C@H]2C)cc1`, for which the growth inhibition call was “inactive”.

With `CN1CCN(C(=O)C[C@H]2CC[C@H]3[C@@H](COc4ccc(NC(=O)c5cscn5)cc4C(=O)N3C)O2)CC1`, the growth inhibition call was “inactive”.

Regarding `O=C(C[C@@H]1CC[C@@H]2[C@H](COC[C@@H](O)CN2C(=O)Nc2ccc(C(F)(F)F)cc2)O1)NCCc1ccncc1`, the growth inhibition call was “active”.

On to `CC(C)N1C[C@H](C)[C@@H](CN(C)Cc2ccc(Oc3ccccc3)cc2)Oc2c(NC(=O)C3CCN(C)CC3)cccc2C1=O`, for which the growth inhibition call was “inactive”.

As for `CCS(=O)(=O)Nc1ccc2c(c1)C(=O)N(C)[C@H]1CC[C@@H](CC(=O)NCc3ccc(OC)cc3)O[C@@H]1CO2`, the growth inhibition call was “inactive”.
